Only some compounds are listed: those with a hit (about 8.7% of all), similar ones and a draw of the others.
Pf growth 96h: P. falciparum growth inhibition at 96 hours; P. falciparum luciferase reporter growth, 96 h; Potency, µM (titrated, usually from 28.7 µM), without a hit: at the highest dose activity change, negative = inhibition, usual class: inhibitors; actives 6.9% (n = 320,000)
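Erythrocytes infected with luciferase-expressing P. falciparum were dispensed at 2% hematocrit and 0.05% parasitemia (final), then incubated with compounds 96 hours at 37 C in 5% CO2. Luminescence after detection reagent addition reported growth.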
Pf growth 48h: inhibits P. falciparum growth in the first generation, 48 h | P. falciparum luciferase growth in erythrocytes, 48 h | Potency, µM (doses to about 28.7 µM), without a hit: at the highest dose activity change, negative = inhibition, usual class: inhibitors | actives 5.9% (n = 310,000) | AID 504832
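First compound was added to culture medium, then infected red cells at 0.1% parasitemia and 2% hematocrit (final). After incubation at 37 C under 5% CO2, luciferase detection reagent was dispensed and light output recorded.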
VACV Venus inh: vaccinia inhibition (Venus reporter); Vaccinia virus Venus reporter expression, fluorescence; Potency, µM (doses to about 36.5 µM), without a hit: at the highest dose activity change, negative = inhibition, actives largely listed as inhibitors; actives 0.46% (n = 330,000); calls by dose curve; tested in A549 cells; further: nearly all actives have a fitted effect of over 30% in size
Vaccinia mCherry: inhibitors of vaccinia virus infection (mCherry reporter signal) | Vaccinia virus mCherry reporter infection, fluorescence | Potency, µM (titrated, usually from 36.5 µM), for inactives: at the top dose activity change, negative = inhibition, hits mostly inhibitors | actives 0.63% (n = 310,000) | AID 720579; calls by dose curve; tested in A549 cells; further: nearly all actives have a fitted effect of over 35% in size
AMA1-RON2 inh: inhibitors of Plasmodium falciparum AMA1-RON2 interaction. AlphaScreen AMA1-biotinylated RON2 peptide binding. Potency, µM (titrated, usually from 58.2 µM), for the others: at the highest dose activity change, negative = inhibition, hits mostly inhibitors. actives 0.2% (n = 360,000);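 further: 0% = vehicle wells and -100% = peptide control; nearly all actives have a fitted effect of over 45% in size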
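AMA1 (3D7) with his tag at 25 nM final met compounds first, then biotinylated RON2 peptide at 25 nM; detection used donor plus acceptor beads, 10 µg/mL apiece, read by AlphaScreen after 30 min at room temperature.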
* = called active by the depositor; i = inactive; ? = inconclusive; / = no result given; [ ] = another dose, or the depositor's remark. Unless noted, the call rests on the fitted dose curve; in most records, active means well fitted curve in the direction sought with a large enough effect; inconclusive means small, poorly fitted or top-dose-only effect, or another doubt; inactive means no such curve, though single readings can be large; an effect the other way counts as inactive or inconclusive. Unless noted, on the % scale 0 is the no-effect control and ±100 the full control effect; potency means the concentration at half of the fitted maximal effect.

SMILES | Pf growth 96h | Pf growth 48h | VACV Venus inh | Vaccinia mCherry | AMA1-RON2 inh
CCC(=O)NC(Nc1sc2c(c1C(=O)OC)CCC2)C(Cl)(Cl)Cl (centres undefined) | ? | ? | ? | ? | 5%
CCOC(=O)c1cc(S(=O)(=O)NCc2ccccc2)[nH]n1 | / | / | 5% | -11% | /
COc1ccc(C2CC(=O)N(Cc3cccc(C)c3)c3c2c(C)nn3-c2nc(C)cc(C)n2)c(OC)c1 (centres undefined) | / | / | -1% | -13% | /
COc1ccc(OC)c(NC(=O)C2CCCN(S(=O)(=O)c3ccc4[nH]c(=O)ccc4c3)C2)c1 (centres undefined) | / | / | 0% | -6% | /
O=C(O)c1ccccc1N/N=C/C1=C(N2CCOCC2)C(=C\c2ccccc2)/CC1 | ? | 10µM* | 5% | ? | -13%
Cc1ccc(CCNC(=O)c2ccc(Nc3nc4ccccc4n4nnnc34)cc2)cc1 | / | / | -30% | ? | /
Cc1cc(C)cc(NC(=O)/C(C#N)=C/c2cn(CC(=O)NCc3ccco3)c3ccccc23)c1 | 21% | 5% | 5.6µM* | ? | 3%
COc1cccc2c(=O)c(C/C=C(/C)Cl)c(C)[nH]c12 | / | 0.74µM* | -24% | ? | -8%
CCOC(=O)c1c(NC(=O)c2c(-c3ccccc3)noc2C)sc(C)c1-c1ccccc1 | 6.6µM* | / | -2% | / | -9%
Cc1ccc(CN2CCc3nnc(C(NS(C)(=O)=O)C(C)C)n3CC2)cc1C (centres undefined) | / | / | -15% | -24% | /
COc1ncnc2c1oc1nc(CC(C)C)c3c(c12)CCCC3 | 31% | 11% | -12% | -13% | -11%
O=C(NCc1ccccc1)C1CCCN(S(=O)(=O)c2ccc(F)cc2)C1 (centres undefined) | 12µM* | -4% | -13% | i | 21%
Cc1cc(C)c(NC(=O)CSc2ccc(-c3sc(-c4ccccc4)nc3C)nn2)c(C)c1 | / | / | -20% | -15% | /
O=c1nc(N/N=C/c2ccccn2)cn[nH]1 | -6%[1.15 µM] | 1µM* | ? | 4µM* | -15%
CN(C)c1ccc(-c2cc(O)c3ncccc3c2)cc1 | 5.2µM* | 3.7µM* | / | / | /
COc1ccc(CCNc2nc3c(-c4cccc(C)c4)nnn3c3ccccc23)cc1OC | / | / | -6% | 1% | /
COc1ccc(CCNC(=O)c2c(C)oc3ncnc(N4CCOCC4)c23)c(OC)c1 | / | / | -13% | -19% | /
COC(=O)c1ccc(C2c3c(oc4ccc(C)cc4c3=O)C(=O)N2Cc2ccc3c(c2)OCO3)cc1 (centres undefined) | / | / | -2% | -6% | /
CCOC(=O)c1c(NC(=O)COC(=O)c2ccc(C)s2)sc2c1CC(C)(C)NC2(C)C | 4% | -6% | -16% | i | -15%
COc1ccc(N(CC(=O)Nc2ccc3c(c2)OCO3)S(=O)(=O)c2ccccc2)cc1OC | ? | 2.9µM* | / | / | -7%
Cc1c(C(=O)N2CCCCCC2)sc2ncnc(NCC3CCCO3)c12 (centres undefined) | / | / | -12% | i | /
CSc1cccc(NC(=O)C2CCCN(c3ncnc4c3nc3n4CCCCC3)C2)c1 (centres undefined) | 0% | -26% | / | / | -4%
CCCn1c(NC(=O)c2cccc(S(=O)(=O)N3CCCC3)c2)nc2ccccc21 | 9.3µM* | ? | / | / | 33%
COC(=O)[C@@]1(Cc2ccc(OC)cc2)[C@H]2c3cc(C(=O)N4CCCC4)n(Cc4ccc(S(C)(=O)=O)cc4)c3C[C@H]2CN1C(=O)c1ccccc1 | / | / | -6% | i | -13%
CCOC(=O)[C@H]1[C@H]2COc3ccc(Br)cc3[C@@H]2N2C(=O)CN(Cc3ccc(OC)cc3)C(=O)[C@@]12C | ? | 7.4µM* | -16% | i | 24%
SMILES | Pf growth 96h | Pf growth 48h | VACV Venus inh | Vaccinia mCherry | AMA1-RON2 inh
O=C(CSc1nnc(-c2cccnc2)n1Cc1ccccc1)N1CCOCC1 | 1.9µM* | 18% | / | / | 2%
CCc1cccc2c(C#N)cn(CCOc3ccccc3OC)c12 | -14% | ? | -25% | -27% | 19%
CCN1C(=O)[C@H]2[C@@H](c3ccc(-c4cccc(Cl)c4)cc3)N[C@@](Cc3ccccc3)(C(=O)OC)[C@H]2C1=O | 4.7µM* | 4.7µM* | -24% | ? | -14%
Cc1cccc(N2C(=O)C3CCCN3C2=S)c1C (centres undefined) | ? | 13µM* | / | / | -21%
COc1cccc(C(=O)N2c3ccccc3Sc3ccccc32)c1 | 102% | 10µM* | -2% | -11% | -21%
Cc1ccc(CCNC(=O)c2cc3sccc3n2Cc2ccc(Cl)cc2)cc1 | / | / | 1% | -2% | /

Assay outcomes: PubChem BioAssay, National Center for Advancing Translational Sciences (NCATS)
